Measurements taken from the supplement of paper PMC6555819.

What was measured:
Assay in all cases: PBM binding z-score (relative to random genomic background probes); higher = stronger binding; sequences stand for … in GC…GCGATTGACAGCGTAGAATGAAGG
[1] = test system: RARb homodimer (NR concentration 270 nM)
How it was run: (§1)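 Ligand-free nuclear receptor dimers were bound for 1 h to custom Agilent 4×180K protein-binding microarrays. Detection used antibodies against each partner (one per run). Binding z-scores rest on regression-normalized fluorescence, with random background probes as the reference.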

[2] = test system: RARg:RXRa (NR concentration 270 nM, RXRa partner concentration 90 nM)
How it was run: as §1

[3] = test system: RARg homodimer (NR concentration 270 nM)
How it was run: as §1

[4] = test system: RXRa DBDmut IVT, anti-RXR (DBD mutation: RXRa K156A/R161A, NR concentration 90 nM)
How it was run: as §1

[5] = test system: RXRa homodimer (NR concentration 180 nM)
How it was run: as §1

[6] = test system: THRa:RXRa (NR concentration 90 nM, RXRa partner concentration 90 nM)
How it was run: as §1

[7] = test system: THRa homodimer (NR concentration 90 nM)
How it was run: as §1

[8] = test system: VDR homodimer (NR concentration 270 nM)
How it was run: as §1

Row | Sequence | PBM binding z-score [1] | PBM binding z-score [2] | PBM binding z-score [3] | PBM binding z-score [4] | PBM binding z-score [5] | PBM binding z-score [6] | PBM binding z-score [7] | PBM binding z-score [8]
1 | TCTGCTAGGTCAACGGTGGTCAGCTAATCTGCTA | 3.48 | 4.11 | 4.99 | 1.01 | 2.54 | 3.46 | 0.796 | -0.606
2 | AGTCAAAGCTCAGGACGAGGTAACGTAAAGCACG | -0.228 | 0.0301 | 0.2 | -0.664 | -0.013 | 1.86 | 1.21 | -0.138
3 | TAGCCTAGGTCAGGGGCCAGTATACCACGCGAAC | 2.47 | 3.16 | 3.82 | -0.891 | 2.16 | 1.91 | 0.583 | -0.245
4 | ATCGAAAGGTCGACGAGGTGAGTATTCACCGTTT | 3.13 | 4.29 | 4.32 | 1.13 | 4.63 | 3.65 | 0.672 | 0.806
5 | CCTTCCGGGTCACTGACAGGTTATAGCATTTGGA | 3.23 | 5.65 | 4.44 | 1.53 | 4.67 | 3.67 | 2.25 | 1.3
6 | TAGCCTAGGTCATTCAGTGGCCAGTATAGAAAGC | 2.59 | 4.43 | 3.96 | 1.92 | 2.63 | 2.55 | 0.351 | 1.24
7 | CAAACTAGGTCAAGGTCAAGGTCGGTTTGTGCCA | 5.4 | 6.25 | 7.34 | 2.79 | 6.62 | 4.54 | 4.73 | 4.06
8 | GGAGACAGGTGAAACGCAGGTAACTCAGGGTGGC | 0.55 | 1.11 | 0.252 | -0.648 | 0.638 | 1.48 | 0.0199 | -0.609
